# Source: PubChem BioAssay (NCATS)
# Inconclusive results are not listed. Entries that show only a call come without a potency. Active and inactive are the calls of the source. Calls follow the shape of the full dose curve.
# Molecular target: Retinoic acid receptor RXR-alpha (Homo sapiens) (UniProt P19793)
# Test: qHTS assay for small molecule agonists of retinoid X receptor alpha signaling (AID 588544)
# Conditions: HEK293T RXRa-UAS-bla, beta-lactamase reporter, 18 h; series mostly up to 76.7 µM
# Source text: NIH Chemical Genomics Center [NCGC] U.S. Environmental Protection Agency [EPA] National Institutes of Environmental Health Sciences [NIEHS] National Toxicology Program [NTP] NCGC Assay Overview The Retinoid X receptor (RXR), a nuclear hormone receptor is expressed in liver, spleen, placenta, epidermis, central nervous system. These receptors are able to form homo and heterodimers with other nuclear receptors and due to this heterodimerizing ability, RXR functions as master regulators producing diverse physiological effects. Three subtypes of RXR exist; alpha, beta and gamma. Retinoid X receptor alpha (RXR-alpha) has potential roles in metabolic signaling pathways, skin alopecia, dermal cysts, cardiac development, insulin sensitization etc. Therefore screening environmental chemicals on RXR-alpha signaling can be used for the studies focused on such therapeutic applications.
# NCGC Assay Protocol Summary Using a beta-lactamase reporter-gene under control of Retinoid X receptor--alpha (RXR-alpha) response element, a cell-based assay [GeneBLAzer (RXR-alpha -UAS-bla assay developed by Invitrogen] was used to measure RXR-alpha ligands signaling. GeneBLAzer RXR-alpha -UAS-bla HEK293T cells were used with assay medium containing 2% charcoal-stripped FBS. The assay was performed in clear bottom black Greiner 1536-well plates. 9-cis-retinoic acid was used in the screen as the positive control. Library compounds were measured for their ability to stimulate the reporter gene activity. Compounds were screened in a titration series in 1536-well format. The fluorescence intensity (405 nm excitation, 460/530 nm emission) was measured using an EnVision plate reader. Data was normalized relative to 9-cis-retinoic acid control (500 nM, 100%), and DMSO only wells (basal, 0%). Concentration-response titration points for each compound were fitted to the Hill equation yielding concentrations of half-maximal stimulation (EC50) and maximal response (efficacy) values. qHTS protocol for RXR-alpha beta-lactamase assay in agonist mode [Step] [Parameter] [Value] [Description] 1. Reagent; 6 uL; 2500 cells/well 2. Incubation; 37 C for 4 hrs 3. Compounds; 23 nL; 0.59 nM to 92 uM 4. Controls (9-cis-retinoic acid); 23 nL, - One column with dose response, start 38 uM, 1:3 dilutions in duplicates - Final concentrations of 500 nM and 50 nM in two columns 5. Incubation; 37 C for 18 hrs 6. Detection reagent; 1 uL of CCF4-dye 7. Incubation; RT for 2 hrs 8. Detection; Fluorescence; Envision plate reader
# Chain of Retinoic acid receptor RXR-alpha (Homo sapiens) (P19793 whole entry, looked up): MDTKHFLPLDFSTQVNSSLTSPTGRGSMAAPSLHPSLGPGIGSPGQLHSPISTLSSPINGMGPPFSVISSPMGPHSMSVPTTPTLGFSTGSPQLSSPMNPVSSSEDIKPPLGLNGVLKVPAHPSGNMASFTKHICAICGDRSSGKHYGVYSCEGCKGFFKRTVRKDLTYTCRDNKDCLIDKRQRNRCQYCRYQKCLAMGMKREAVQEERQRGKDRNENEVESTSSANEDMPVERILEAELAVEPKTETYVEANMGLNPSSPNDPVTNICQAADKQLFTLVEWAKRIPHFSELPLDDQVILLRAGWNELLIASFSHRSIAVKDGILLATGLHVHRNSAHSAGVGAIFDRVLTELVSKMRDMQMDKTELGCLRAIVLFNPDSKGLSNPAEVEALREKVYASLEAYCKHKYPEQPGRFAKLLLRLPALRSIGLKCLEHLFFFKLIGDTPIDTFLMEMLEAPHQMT
row,Structure (SMILES),Potency
1,CNC(=O)N(C)c1nnc(C(C)(C)C)s1,inactive
2,O=NN(CCO)CCO,inactive
3,Nc1ccccc1Cl,inactive
4,CC(C)(C)C(=O)C(Oc1ccc(Cl)cc1)n1cncn1 (stereo not given),inactive
5,Clc1cccc(C(Cl)(Cl)Cl)n1,inactive
6,C1CCC2CCCCC2C1 (stereo not given),inactive
7,CC(C)(c1ccccc1)c1ccc(O)cc1,inactive
8,CC(C)OC(=O)Nc1cccc(Cl)c1,inactive
9,CCOP(=S)(OCC)SCSC(C)(C)C,inactive
10,Nc1ccc(Br)cc1,inactive
11,N#Cc1c(Cl)cccc1Cl,inactive
12,CCNc1nc(Cl)nc(NC(C)C)n1,inactive
13,CCCOC(=O)c1ccccc1C(=O)OCCC,inactive
14,ClC(Cl)(Cl)c1ccccc1,inactive
15,CC(Cl)Cl,inactive
16,CCS(=O)CCSP(=O)(OC)OC (stereo not given),inactive
17,COc1nc(NC(C)C)nc(NC(C)C)n1,inactive
18,C[C@H]1CCCC(=O)CCC/C=C/c2cc(O)cc(O)c2C(=O)O1,inactive
19,COc1ccc(N)cc1,inactive
20,O=S1OCC2C(CO1)C1(Cl)C(Cl)=C(Cl)C2(Cl)C1(Cl)Cl (stereo not given),inactive

row,Structure (SMILES),Potency
1,BrCCBr,inactive
2,Cc1ccccc1N,inactive
3,O=[N+]([O-])c1ccc(Cl)c(Cl)c1,inactive
4,C=CC1CC=CCC1 (stereo not given),inactive
5,Cc1ccc([N+](=O)[O-])cc1C,inactive
6,C=CC(N)=O,inactive
7,CC(=O)[O-].CC(=O)[O-].O.O.O.[Pb+2],inactive
8,Clc1ccc2ccccc2c1,inactive
9,CCCCCCCC(=O)Cl,inactive
10,Cc1cccc(O)c1,inactive
11,CC(O)CCl (stereo not given),inactive
12,O=C(Cl)/C=C/C(=O)Cl,inactive
13,CC(C)N1C(=O)c2ccccc2NS1(=O)=O,inactive
14,OCC(Br)CBr (stereo not given),inactive
15,COP(=S)(OC)Oc1ccc([N+](=O)[O-])cc1,inactive
16,O=C=NC1CCCCC1,inactive
17,COP(N)(=O)SC (stereo not given),inactive
18,C=CCOC(C)=O,inactive
19,CCCCOC(=O)c1ccccc1C(=O)OCCCC,inactive
20,CCc1cccc(CC)c1N(COC)C(=O)CCl,inactive
